Measured values taken from PubChem BioAssay AID651871 (Sanford-Burnham Center for Chemical Genomics, 2012).
“And” between values parts separate entries of the source, which are not always exact repeats. Identical values can stand only once.

System: HL-1
Experiment: protection of cardiomyocytes from stress damage, SAR follow-up, cell-based, panel, H9c2 and HL-1, ATP luminescence, set 2 (AID 651871);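 note: cells exposed to stressor for 2 h before ATP readout; reference of the scale not given here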
Conditions: H9c2/HL-1 cardiomyocytes, 2-deoxyglucose stress, with 2-deoxyglucose, run 10, at 79 µM (top of the series)

Structure (SMILES) | activity (protection/inhibition)
COc1ccc2nc(-c3cc(OC)c(OC)c(OC)c3)cc(C(=O)NCC(=O)Nc3ccc(C(C)=O)cc3)c2c1 | 56%
COc1ccc2c(c1OC)C(=O)N1c3ccccc3C(=O)N(Cc3cccc(Cl)c3Cl)C21 (stereo not drawn) | 36.7% and -11.3%
CCOC(=O)c1cccc(NC(=O)CNC(=O)c2cc(-c3cc(OC)c(OC)c(OC)c3)nc3ccccc23)c1 | 98.6%
